Pf Dd2 inh: Plasmodium falciparum Dd2 growth inhibition. Potency, µM (series often up to 28.9 µM), inactives show top-dose activity, negative = inhibition, usual class: inhibitors. actives 4.3% (n = 120,000). P. falciparum Dd2 growth, SYBR Green, 72 h; active = well fitted inhibition curve with a large enough effect;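 note: plate controls were DMSO vehicle for no effect and reference drug for full effect; nearly all actives have a fitted effect of over 65% in size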
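Infected erythrocytes (Dd2, 0.3% parasitemia, 2.5% hematocrit final) are added to compound in RPMI-1640/Albumax II medium, grown 72 h at 37C in low oxygen, then lysed with saponin/Triton-X containing SYBR Green and read by fluorescence.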
An asterisk follows results filed as active; i = inactive; [ ] = dose if it differs, or a comment. The sample as a whole holds a higher share of hits than the screen did. Potency is the fitted concentration of half-maximal effect.

SMILES	Pf Dd2 inh
Cc1noc(C)c1CC(=O)N1C[C@@H](CO)[C@H](c2ccccn2)C1	15.3%
CS(=O)(=O)N(Cc1cccnc1)C1CN(C(=O)CCc2c[nH]c3ccccc23)C1	-11.2%
COc1ccc(C(=O)N[C@H]2C[C@H]3C(=O)Nc4cc(Cl)ccc4C(=O)N3C2)cc1	-26.0%[44.1 µM]
COc1ccccc1-c1cc([C@H]2CN3CC[C@H]2C[C@@H]3CNC(=O)CCC(=O)O)nc(C)n1	2.5%
Cc1ccc(S(=O)(=O)NC[C@H]2C[C@@H]3CCN2C[C@@H]3c2cc(-c3ccccc3Br)nc(C)n2)cc1	i
COc1ccc(-c2cc([C@H]3CN4CC[C@H]3C[C@@H]4CN)nc(C)n2)cc1OC	11.2µM*
Cc1cc(C[C@@H]2COC[C@@H]2NC(=O)Cn2nc(C)n(-c3ccccc3)c2=O)on1	-3.1%
O=C(NCc1ccco1)N1CCc2nc3cc(-c4ccccc4Cl)[nH]n3c(=O)c2C1	i[5.79 µM]
COCC(=O)NC1(Cc2cc(-c3ccc(OC)cc3)on2)COC1	-3.3%[44.1 µM]
COc1ccc(C(=O)N[C@@H]2C=C[C@@H](c3c(C)nn(-c4ccc(C(F)(F)F)cc4)c3C)C2)cc1	-6.7%
COc1ccc(C(=O)N[C@@H]2C=C[C@@H](c3c(C)nn(-c4ccc(C)c(Cl)c4)c3C)C2)cc1	4.47µM*
O=C(c1ccsc1)N1CCN(c2cc(C(F)(F)F)ncn2)CC1	i
CC(=O)c1cccc(NC(=O)NC[C@H]2C[C@@H]3CCN2C[C@@H]3c2cc(-c3cccs3)nc(C)n2)c1	i
Cc1ccc(C(=O)NC[C@H]2C[C@@H]3CCN2C[C@@H]3c2cc(-c3cccs3)nc(C)n2)cc1	7.08µM*
Cc1ccc(S(=O)(=O)N2CCc3c(C(=O)NCc4ccccn4)cccc32)cc1	-21.3%
Cc1ccc(C)c(N2CCN(C(=O)CN3CCSc4ccccc43)CC2)c1	7.0%
CCOc1ccccc1NC(=O)c1nn(-c2ccc(OC)cc2)c(=O)c2c1c1ccccc1n2C	i
COc1cccc(CNC(=O)c2cc(-c3ccc(Cl)s3)nc3ccccc23)c1	-1.9%
CNC(=O)[C@@H]1C[C@H](n2cc(CNC(=O)Nc3ccc(F)cc3F)nn2)CN1	-9.8%
Cc1cc(C(=O)N2CCc3nnc([C@@H]4C[C@@H](O)CN4C)n3CC2)n(C)n1	-0.3%
Cn1nccc1CN1CCCC2(C1)NC(=O)c1ccccc1O2 (centres undefined)	8.3%[44.1 µM]
CCN(CC)c1cc(C)c2cc(NC(=O)c3ccc(F)cc3Cl)ccc2n1	i
Cc1ccc(NC(=O)C2CCN(C(=O)c3ncn4c3COC(c3ccc(F)cc3)C4)CC2)cc1C (centres undefined)	i
COc1ccc(CN2CC3(COCC2=O)CN(c2ccc(C(F)(F)F)cn2)C3)cc1F	i
COc1ccc(-c2nc3scc(CCNC(=O)Cc4ccc(F)cc4)n3n2)cc1	-12.1%
SMILES	Pf Dd2 inh
CCOc1cc(-c2nnc(SCC(=O)Nc3ccc(F)c(F)c3)nc2-c2ccc(OC)c(OCC)c2)ccc1OC	15.4%
CCC(CC)c1cc([C@H]2CN3CC[C@H]2C[C@@H]3CNC(=O)c2cc(OC)c(OC)c(OC)c2)nc(-c2ccncc2)n1	-47.6%
Cc1cccc(CNC(=O)C2c3ccccc3CC(=O)N2C(C)C)c1 (centres undefined)	i
Cc1nc(-c2ccccc2)cc([C@H]2CN3CC[C@H]2C[C@@H]3CNC(=O)C2CCC2)n1	i
O=C(CCc1ccnc(N2CCCC2)c1)NCc1cccc(Cl)c1	4.47µM*
CCOc1ccccc1C(=O)N1CCN(Cc2ccc(=O)n(C)c2)CC1	-20.2%
O=C(O)C1CN(C(=O)c2ccco2)CCN(C2CCOCC2)C1 (centres undefined)	-10.1%
COc1ccc2c(c1)C1(CCN(S(=O)(=O)c3cccc(F)c3)C1)C(=O)N2 (centres undefined)	-11.9%
CCN(CC)c1ccc(-n2nc3cc(C)c(NC(=O)c4ccccc4F)cc3n2)cc1	1.41µM*
COCCn1ncc(N2CCCC(CC(=O)O)C2)cc1=O (centres undefined)	44.0%
CCCS(=O)(=O)N[C@H]1C[C@@H](c2nc(-c3ccc4c(c3)OCO4)no2)N(C)C1	i
COc1ccc(F)cc1[C@@H](NC(=O)C1=NNC(=O)CC1)C1CC(O)C1 (some centres undefined)	-23.1%
CCN1CCC(CCNC(=O)C2N(C(C)C)C(=O)C23CCCCC3)CC1 (centres undefined)	16.5%
Cc1cnc(-c2ccccc2)n1C1CCCN(C(=O)COc2ccc(F)cc2)C1 (centres undefined)	2.82µM*
COc1cccc(CN2CCCCCNC(=O)[C@@H]3CCC[C@@H]32)c1OC	-31.8%
COc1ccc(CN2CCCCC23Cc2ccccc2CN(C(=O)CCC(=O)O)C3)cc1 (centres undefined)	-22.3%
Cc1nc(-c2cccs2)cc([C@H]2CN3CC[C@H]2C[C@@H]3CNC(=O)c2ccc3c(c2)OCO3)n1	8.91µM*
Cc1ccc(CN2CCCCCCN(C)C(=O)[C@@H]3CCC[C@@H]32)s1	6.31µM*
Cc1ccc(Cl)cc1NC(=O)Cn1nc2c(cc1=O)CCCCC2	-19.8%
CCS(=O)(=O)N1CCCN(C)c2ccccc21	-19.2%
Cc1nc(-c2ccc(C(F)(F)F)cc2)cc([C@H]2CN3CC[C@H]2C[C@@H]3CNC(=O)C2CC2)n1	i
COc1ccc(-n2c(SCC(=O)NCc3ccc(C)cc3)nc3n[nH]c(C)c3c2=N)cc1	10µM*
O=C(NCCc1ccccc1)N1CCC2(CC1)CC(N1CCOCC1)CCO2 (centres undefined)	-25.3%
O=C(Nc1cccc(C(F)(F)F)c1)OC[C@H]1C[C@@H]2CCN1C[C@@H]2c1cc(C2CCCC2)nc(-c2ccncc2)n1	2.51µM*
Cc1ccnc(NC(=O)Cn2nc3c(cc2=O)CCCCC3)c1	1.7%
SMILES	Pf Dd2 inh
CC1(C)[C@H](Cc2cc(COc3ccccc3)on2)C[C@@H]1NC1CCOCC1	10µM*
COc1ccc(Nc2c(-c3ccc(N4CCOCC4)cc3)nc3ncccn23)cc1OC	-19.2%
Cc1noc(C)c1Cc1ccc(C(=O)N2CC(N(C)Cc3cccnc3)C2)o1	-16.1%
O=C(NCc1ccc(Cl)cc1)c1cc2ccc3cccnc3c2[nH]1	-17.2%
O=[S+]1([O-])NCC2(CCN(CC3CCCC3)C2)Oc2ncccc21 (centres undefined)	12.6µM*
CC(C)NC(=O)N1CCN(c2cccc(C=O)c2)C(=O)C1	43.8%[44.1 µM]
O=C(Cc1ccccc1)NCC1CN(C(=O)Cc2cccc(C(F)(F)F)c2)CC12CN(c1ccccc1)C2 (centres undefined)	i
COc1ccc(NC(=O)Cn2c(=O)n(-c3cccc(C)c3)c(=O)c3c2cc(C)n3C)cc1OC	i
O=C(C1CCCC1)N1CC2(CCN(Cc3ccc(Cl)cc3)C2)Cc2ccccc21 (centres undefined)	14.1µM*
O=C(Nc1ccc(Cl)cc1)c1cc2n(n1)CC(c1ccc(Cl)cc1)OC2 (centres undefined)	4.0%
Cc1cccc(CN2CCCCC23Cc2ccccc2CNC3=O)n1 (centres undefined)	10µM*
Cc1ccc(S(=O)(=O)c2cn(Cc3ccc(F)cc3)c3cc(F)c(F)cc3c2=O)cc1	13.4%
Cc1ccc(Cc2ccccc2C(=O)N2CCC3(CC2)CNC(=O)C3)cc1F	-0.7%
CN(C)c1cc(N2CCCC(NC(=O)COc3ccccc3)C2)ncn1 (centres undefined)	i[5.79 µM]
CSCC(=O)N1CCC2(CCN(Cc3nccnc3C)CC2)C(CO)C1 (centres undefined)	-4.0%
Cc1nc(-c2ccccc2)cc([C@H]2CN3CC[C@H]2C[C@@H]3CNC(=O)C2CC2)n1	i

Screens from PubChem.
